From PubChem BioAssay
VDR inhibitor: vitamin D3 receptor (human) inhibition | P11473 | VDR-SRC2-3 peptide fluorescence polarization, 2 h | Potency, µM, hits mostly inhibitors | hit rate 0.93% among 400,000 | AID 504847
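After 23 nl compound addition and a short centrifugation, plates sat for 2 hours at ambient temperature; polarization of fluorescence then indicated loss of VDR binding to peptide SRC2-3.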
TSG101-PTAP inh: blocks PTAP/TSG101 interaction to inhibit HIV-1 budding; Q99816; 340,000 tested, under 10 active; Potency, µM (top dose mostly 115 µM), usual class: inhibitors; Fluorescence polarization, FITC-PTAP peptide / Tsg101 binding; active means well fitted inhibition curve with a large enough effect in the main read-out, with a control signal flat, not every such curve was filed as active; inconclusive means small, poorly fitted or top-dose-only effect, or effect the other way, or a change in a side signal; inactive means no such curve, though single readings can be large or run the other way
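Steps: Tsg101 binding domain dispensed (10 uM final), compounds pinned in DMSO, FITC-labeled PTAP-motif peptide added (50 nM final); after 20 min binding at room temperature, polarization measured.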
PLK1 PBD inh: PLK1 (human) polo-box domain binding inhibition | hit rate 2.8% among 360,000 | Plk1 PBD binding of FITC phosphopeptide, fluorescence polarization | Potency, µM, hits mostly inhibitors | P53350; further: series mostly up to about 57 µM; nearly all actives have a fitted effect of over 65% in size
Target sequence (P53350 whole entry, looked up, the tested form may be a part): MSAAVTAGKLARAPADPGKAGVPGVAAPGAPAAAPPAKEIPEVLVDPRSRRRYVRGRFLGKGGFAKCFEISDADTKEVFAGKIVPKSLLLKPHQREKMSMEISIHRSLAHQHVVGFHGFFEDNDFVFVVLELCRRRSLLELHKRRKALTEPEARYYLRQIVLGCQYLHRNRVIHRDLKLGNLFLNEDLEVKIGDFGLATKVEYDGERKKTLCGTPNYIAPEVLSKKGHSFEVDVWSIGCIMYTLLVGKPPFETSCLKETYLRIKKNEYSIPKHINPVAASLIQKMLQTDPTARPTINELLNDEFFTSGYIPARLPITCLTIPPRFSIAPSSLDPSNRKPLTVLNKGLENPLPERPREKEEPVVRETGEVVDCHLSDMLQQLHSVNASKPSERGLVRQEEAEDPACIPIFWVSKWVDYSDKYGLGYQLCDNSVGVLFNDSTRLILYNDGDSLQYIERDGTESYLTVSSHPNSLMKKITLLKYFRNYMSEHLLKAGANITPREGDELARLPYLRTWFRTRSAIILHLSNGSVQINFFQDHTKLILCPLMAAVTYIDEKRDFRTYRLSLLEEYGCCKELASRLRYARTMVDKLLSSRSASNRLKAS
USP1-UAF1 inh: blocks the human USP1/UAF1 deubiquitinase complex. recombinant USP1/UAF1, Ub-Rhodamine cleavage fluorescence. Potency, µM (series often up to 57.1 µM), usual class: inhibitors. O94782. hit rate 0.23% among 390,000; further: nearly all actives have a fitted effect of over 60% in size
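Step one: compound is pinned into 1nM USP1/UAF1 in HEPES pH 7.8 buffer with TCEP. Step two: 15 min room-temperature incubation. Step three: Ub-Rho (150nM final) starts cleavage, tracked by fluorescence over six one-minute reads.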
KAT2A inh: inhibitors of human GCN5L2 histone acetyltransferase. Q92830. GCN5L2 HAT assay, ThioGlo1 CoA-SH fluorescence. Potency, µM (series often up to 58.9 µM), most hits filed as inhibitors. AID 504327. hit rate 0.21% among 390,000
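Free CoA generated was detected with ThioGlo1 (50uM) fluorescence at Ex340nm/Em540nm, read immediately and after 20 min at room temperature. Enzyme, 20 nM in HEPES pH 7.5 buffer, saw compounds 15 min before adding 75uM H3(1-25) peptide and 70uM acetyl-CoA.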
A number is an active result; – = inactive; ? = inconclusive; · = no result given; ! = a repeat was not active. This is a sample that favours compounds with a hit; in the whole collection about 3% have one here. Unless noted, the call rests on the fitted dose curve; in most records, active means well fitted curve in the direction sought with a large enough effect; inconclusive means small, poorly fitted or top-dose-only effect, or another doubt; inactive means no such curve, though single readings can be large; an effect the other way counts as inactive or inconclusive.

SMILES	VDR inhibitor	TSG101-PTAP inh	PLK1 PBD inh	USP1-UAF1 inh	KAT2A inh
COCCN1C(=O)N[C@@H](CCc2ccccc2)C(C(C)=O)=C1C	–	–	–	–	–
Cc1ccccc1CNS(=O)(=O)c1c(C(=O)N2CCCC2)c(C)n(C)c1C	–	–	?	–	–
COc1ccc(/C=N/n2cnn(Cc3ccccc3Cl)c2=S)cc1	?	–	27µM	–	–
CC(=O)OCCCNc1cc(Sc2ccc(Cl)cc2)c2nonc2c1[N+](=O)[O-]	10µM	–	1.2µM	–	–
CC1(C)CC(=O)C(C=NCCN2CCN(C3CC(=O)N(c4ccc(Br)cc4)C3=O)CC2)=C(O)C1 (stereo unspecified)	–	–	26.7µM	?	–
CC(C)NC(=O)N(C)C[C@@H]1Oc2cc(Br)ccc2S(=O)(=O)N([C@@H](C)CO)C[C@H]1C	·	·	–	–	·
COc1ccc2c(c1)OC/C(=C/c1ccc(OC)c(OC)c1)C2=O	22µM	·	·	·	–
O=C(c1ccc(S(=O)(=O)Cc2ccccc2F)c([N+](=O)[O-])c1)N1CCCC1	–	–	24µM	–	–
COc1ccc2c(Cl)c(C(=O)N/N=C/c3ccc4c(c3)OCO4)sc2c1	–	–	–	–	–
Oc1ccc(/C=N/N=C(c2ccccc2)c2ccccc2)c(O)c1O	–	–	11.9µM	–	–
O=C(CN1CCCC1)Nc1ccc(Cl)cc1C(F)(F)F	–	–	24µM	–	–
CC(C)(C)C(=O)/C=c1\s/c(=C\c2ccc(-c3ccc([N+](=O)[O-])cc3)o2)c(=O)n1CC(=O)NC(N)=O	–	?	–	7.9µM	–
CCc1cc(C(=O)N2CCCc3ccccc32)sc1C	–	–	–	–	·
COc1ccccc1CN1CCCC2(CCN(C(=O)c3c(C)noc3C)CC2)C1	–	·	·	·	–
Cc1ccccc1-c1ccc2ncnc(NCc3cccs3)c2c1	–	·	·	·	?
COc1cc(-c2cnc3c(NC=O)cc(-c4cccc(C(=O)NCCN(C)C)c4)cn23)cc(OC)c1OC	·	·	–	·	·
CC(=NCCc1ccccc1)C1=C(O)CCC1=O	–	–	–	–	–
CCN(CC)c1ccc(N=C2C=CC(=O)C=C2NC(C)=O)cc1	71µM	–	–	–	·
Cc1nnc(SC(C)C(=O)NC2CCCCC2)[nH]c1=O (stereo unspecified)	–	?	27µM	–	·
O=C(NCc1ccco1)c1cc([N+](=O)[O-])ccc1N1CCCCC1	?	–	24µM	–	–
CN(C)c1ccc(/C=N/NC(=O)c2ccccn2)cc1	–	–	–	–	–
NC(=S)NNC(=O)[C@@H]1CCCC[C@@H]1C(=O)O	–	–	21µM	–	–
COc1ccc(-c2nc3cnc(Nc4cccc(OC)c4)nc3n(C[C@H]3CCCO3)c2=O)cc1	–	·	·	·	–
COc1ccc(N2CCN(C(CNC(=O)c3ccc(C)cc3)c3ccc4c(c3)OCO4)CC2)cc1 (stereo unspecified)	–	·	·	–	–
CC1CCN(C(=S)NC(=O)c2ccccc2)CC1	–	–	–	–	–
SMILES	VDR inhibitor	TSG101-PTAP inh	PLK1 PBD inh	USP1-UAF1 inh	KAT2A inh
O=C(Nc1cc(S(=O)(=O)N2CCCCC2)ccc1O)c1ccccc1NS(=O)(=O)c1ccc(F)cc1	–	–	27µM	–	–
Cc1c2ccccc2cc[n+]1CCCS(=O)(=O)[O-]	–	–	–	–	–
CCOc1ccc(-n2cc(C(=O)NC(C)C)c3cc(OC)c(OC)cc3c2=O)cc1	?	–	23.8µM	–	–
Cc1nc2sc(C(=O)Nc3ccccc3)c(N)c2c(C)c1[N+](=O)[O-]	–	–	27µM	–	–
Cn1c(CCC(=O)O)nc2cc(S(=O)(=O)N3CCCC3)ccc21	–	–	–	–	–
O=C(C=Cc1ccccc1O)c1ccccc1O	?	–	?	–	·
COc1ccc2c(c1OC)C(=O)N1c3ccccc3N=C(c3ccc([N+](=O)[O-])cc3)CC21 (stereo unspecified)	89.1µM	–	–	–	–
Nc1ccccc1N1C(=O)c2cccc3cccc(c23)C1=O	–	–	–	–	·
COc1cccc(CNS(=O)(=O)c2c(C(=O)N3CCCCC3)c(C)n(C)c2C)c1	–	–	–	–	–
COc1cccc(-c2cc(C(F)(F)F)c(C#N)c(=O)[nH]2)c1	71µM	–	24µM	–	–
Cc1ccc(-c2cc(-c3ccc(C)o3)nc(N)c2C#N)cc1	?	–	13µM	–	?
CC(C)c1onc(-c2c(Cl)cccc2Cl)c1COc1ccc(/C=C/c2cccc(C(=O)O)c2)c(Cl)c1	?	·	·	·	13µM
CC(C)NC(=O)C1CCC(Cn2c(=O)c3sccc3n(CC(=O)Nc3ccccc3)c2=O)CC1 (stereo unspecified)	–	·	·	–	–
O=C(NCCc1cccc(F)c1)C1CCN(S(=O)(=O)c2ccc(F)cc2)CC1	–	–	–	–	–
N#CC1=C2SCN(Cc3ccco3)CN2C(=O)CC1c1ccccc1F (stereo unspecified)	32µM	–	27µM	–	–
O=C(Cc1ccccc1)NC1CCN(C(=O)NCc2ccccc2)CC1	–	–	27µM	–	–
O=C(NCc1ccncc1)c1ccc(OCc2ccccc2)cc1	–	–	–	?	·
CO/N=C(/C(=O)N[C@@H]1C(=O)N2C(C(=O)O)=C(CSc3nnnn3C)CS[C@H]12)c1csc(N)n1	?	·	·	·	–
Cc1ccc2c(c1)NC(=O)C(CC(=O)NCCCN1CCCC1=O)O2 (stereo unspecified)	?	–	30µM	–	–
COc1ccc2oc(=O)cc(CN3CCN(C(=O)c4ccccc4)CC3)c2c1	–	·	·	–	–
O=C(Nc1ccccc1F)c1ccc(Cn2nc(N3CCN(c4ccccc4)CC3)ccc2=O)o1	–	·	·	–	–
Cc1ccc(C(=O)Oc2csc(=S)n2C(=O)c2ccc(C)cc2)cc1	–	–	2.99µM	–	–
CC(OC(=O)Cc1n[nH]c(=O)c2ccccc12)C(=O)N(C)c1ccccc1 (stereo unspecified)	·	·	–	–	·
Cc1c(N(C)S(=O)(=O)c2cccc(C(=O)NC(C)C)c2)c(=O)n(-c2ccccc2)n1C	79.4µM	–	29.9µM	–	–
COCCCN1C(=O)C(CC(=O)NC2CCCC2)CC(C(=O)N(C(C)C)C(C)C)=C1C (stereo unspecified)	·	·	–	·	·
SMILES	VDR inhibitor	TSG101-PTAP inh	PLK1 PBD inh	USP1-UAF1 inh	KAT2A inh
C=CCC(Nc1ccc(OC)cc1)(C(=O)OCC)c1ccccc1 (stereo unspecified)	–	·	·	·	·
CC/C=C\C/C=C\C/C=C\C/C=C\C/C=C\CCCCCC(=O)O	?	·	·	·	–
Cc1cc(C)c(-n2[nH]nnc2=S)c(C)c1	–	–	30µM	–	–
CC1=C(C(=O)Nc2cccnc2)C(c2ccccn2)n2nnnc2N1 (stereo unspecified)	–	–	–	–	7.1µM
O=C(Cc1cccs1)Nc1nnc(Cc2ccccc2)s1	–	–	27µM	–	–
O=C(NN(C(=O)C1CC1)c1nc2ccccc2s1)C1CC1	–	–	26.7µM	–	–
O=C(Nc1ccc(-c2nc3ncccc3o2)cc1)c1ccco1	?	–	11µM	–	–
